Among the data in PubChem BioAssay (NCATS) are Potency values, retold here.

Assay in all cases: qHTS profiling for inhibitors of Plasmodium falciparum proliferation (AID 504749); note: nearly all actives have a fitted effect of over 60% in size
Details in all cases: P. falciparum in erythrocytes, SYBR Green DNA, 72 h; series mostly up to 28.7 µM
A general note: Quantitative high-throughput screening tests each substance at several concentrations.

The test system of one test is CP215. In outline:
(§1)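 SYBR Green fluorescence (ex 485 nm, em 535 nm) reports parasite DNA after 72 h compound exposure of infected red cells at 0.3% parasitemia, 2.5% hematocrit; signal normalized to 0.29 uM artemisinin and vehicle wells.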

Another test concerns CP217. In short, it runs like this:
as §1

For another test, the system named is CP237. In outline: as §1
Another test has as its system CP238. In short, it runs like this: as §1
In the next test the test system is CP247. In short, it runs like this:
as §1

The test system of another test is CP250. In short, it runs like this:
as §1

The test system of a further test is CP252. In short, it runs like this: as §1
The next test concerns CP256. In outline:
as §1

A further test relates to CP262. In outline:
as §1

The subject of another test is CP266. In short, it runs like this: as §1
In a further test the test system is CP268. In outline:
as §1

The test system of a further test is CP269. In outline:
as §1

Another test deals with CP286. In short, it runs like this:
as §1

A further test relates to CP291. In short, it runs like this:
as §1

The next test relates to CP297. In outline: as §1
The subject of another test is CP305. In short, it runs like this:
as §1

A further test deals with CP315. In outline: as §1
A further test deals with CP325. In short, it runs like this: as §1
The test system of the next test is CP329. In outline:
as §1

A further test relates to CP335. In outline: as §1

Inconclusive results are not listed. Calls of active or inactive are those of the source. Calls come from the whole dose curve; as a rule, active = well fitted inhibition curve with a large enough effect; inconclusive = small, poorly fitted or top-dose-only effect; inactive = flat fitted curve, though single readings scatter.
Potency is the fitted concentration of half-maximal effect.

As for `CCCCC(=O)N(Cc1ccc(-c2ccccc2-c2nn[nH]n2)cc1)C(C(=O)O)C(C)C` (stereo not given), the Potency entry with CP215, with CP217, in the test on CP237, with CP238, in the test on CP247 and in the test with CP250 was “inactive” in each case. Also, the Potency result in the test with CP252, in the test on CP256, in the test with CP262, in the test with CP266, with CP268 and in the test with CP269 was “inactive” in each case. The Potency entry with CP286, in the test with CP291, in the test on CP297, in the test with CP305, with CP315 and with CP325 was “inactive” throughout. In the test on CP329, the Potency result is “inactive”. Besides, the Potency in the test with CP335 is 6.01 µM (active).
With `O=C(CC1NCCC[C@H]1O)Cn1cnc2cc(Br)c(Cl)cc2c1=O` (stereo not given in full), the Potency with CP215 is 3.79 µM (active); in the test on CP217, 3.16 µM (active); in the test with CP237, 3.55 µM (active); with CP238 it was 3.98 µM (active); in the test with CP247 it was 2.24 µM (active); in the test with CP250, 2.82 µM (active). The Potency in the test on CP252 is 1.12 µM (active); with CP256, 3.16 µM (active); with CP266 it was 3.79 µM (active); in the test with CP268, 3.38 µM (active); with CP269, 2.69 µM (active); with CP286 it was 2 µM (active). Further, the Potency is 2.69 µM (active) in the test on CP291; 3.38 µM (active) with CP297; 3.38 µM (active) in the test on CP305; 3.01 µM (active) in the test with CP315; 3.38 µM (active) in the test with CP325; 3.38 µM (active) in the test on CP329. The Potency in the test with CP335 is 0.601 µM (active). The Potency entry with CP262 is “inactive”.
